Measurements as given in paper PMC12136788.
Positions count from the first letter of the chain named. Over roughly 24,000 sequences, “enrichment r” has its median near 0.99; the highest 2% begin near 3.7. The full list was thinned out, with the highest values kept by preference.

B1: chr18:35731670:35731671:+_ENSMUSG00000037236_ENSMUST00000166793|perfect_dup|motif|central (ssRNA)
RNA: GGGAGUUCUACAGUCCGACGAUCUGACCCUGUGAGUCCCUACUGAGAGAUGACUGCUGGAAUGACUUGGACAUUGUAGAACGGGCUCUUGUCUAUUUUAUAGAUUAAAAAAAAAAAUUUUUUUAAAGACGGCCAAAAAGAAAGCAACAGAGGAUUGAGCAUCA
B2: chr16:20683585:20683586:+_ENSMUSG00000045983_ENSMUST00000044783|mus_mus|motif|central (ssRNA)
RNA: GGGAGUUCUACAGUCCGACGAUCUAUUGCUUCUGUUAACAUCUUCAACUUGAAUAACUCUCCAAUAAACUUGAUAUUCCCGGAAGAGCGCCGCCUAGCUAUGUCCCGGGCUUCUUCUAGCUCUUCUUUCAGGCGUCCCCGUUCCAACAGAGGAUUGAGCAUCA
B3: chr17:24706804:24706805:+_ENSMUSG00000032855_ENSMUST00000035565|mus_hu|FALSE|FALSE (ssRNA)
RNA: GGGAGUUCUACAGUCCGACGAUCGCAGCCGGGCACGAAGGUGGCCACCAGGGCAGGGCAGACAUUCUCAAAGCGGGCGCUGACACUGCCCCCAGGCCAGCGAGCCGUGGCCGUGGCGUUGGCACCAGAGUCCACCUGGAGCACCAACAGAGGAUUGAGCAUCA
B4: chr7:17149110:17149111:-_ENSMUSG00000058230_ENSMUST00000075845|mus_hu|FALSE|FALSE (ssRNA)
RNA: GGGAGUUCUACAGUCCGACGAUCAAUAUCCAUGUAUACAGAUUCCUCCAGCCACUGGUAGAAAUCCUCAUUCAUAAUAAAACUACGGGCCUCUUCCCAAGGCUUUCCGGGAGUUAUGAAAGGAGAAGUCUCCAGGUUUUCUUUCAACAGAGGAUUGAGCAUCA
B5: chr5:141234466:141234467:-_ENSMUSG00000000149_ENSMUST00000000153|mus_hu|motif|central (ssRNA)
RNA: GGGAGUUCUACAGUCCGACGAUCUAAUAAAAAAGACAAUAAGGAUUAACAGUGAAAUUAAAAUUAAAAAAUACAAAAGCCGGAGGUUCUGGAGACAAAACUGACUAGAGUCUAUGUGUAGCCAAGUUGUGAAUGACAGUUUAGCAACAGAGGAUUGAGCAUCA
B6: chr5:141234466:141234467:-_ENSMUSG00000000149_ENSMUST00000000153|mus_hu|FALSE|FALSE (ssRNA)
RNA: B5 RNA with G81U, G82A
B7: chr12:8504966:8504967:-_ENSMUSG00000054364_ENSMUST00000067384|mus_hu|FALSE|FALSE (ssRNA)
RNA: GGGAGUUCUACAGUCCGACGAUCACAAGUGUGGUCAGAAUGCUACUGUCGUAUGCAAAUGACGAGUGCAUUAAGUGUCAAACAAUGAAACAAUUGUGCAAAGAAUAAAAAAACAAAUUUUAGCCUUUAAAUAAAUCAAAUAACCAACAGAGGAUUGAGCAUCA

What follows are binders tested against T1, UNK ZnF1-3 (human, UniProt Q9C0B0 31-174) (assay: nsRBNS (natural sequence RNA bind-n-seq); RBNS binding buffer (assumed for nsRBNS): 25 mM Tris pH 7.5, 150 mM KCl, 3 mM MgCl2, 0.01% Triton X-100, 500 ug/ml BSA, 20 U/ml SUPERase-In, 4 C; UNK is unkempt and MSI1 is Musashi-1; names of the RNAs are library labels; protein concentration not given here; high values mean tight binding).
T1 sequence: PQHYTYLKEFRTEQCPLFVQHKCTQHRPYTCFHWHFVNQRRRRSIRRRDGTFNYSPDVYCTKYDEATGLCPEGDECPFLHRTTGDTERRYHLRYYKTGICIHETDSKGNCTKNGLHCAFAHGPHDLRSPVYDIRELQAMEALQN

Going from B1 to B2, the binding signal falls from 3.64 enrichment R to 0.438 enrichment R.

First: B3
Second: B4
The binding signal of the first is higher: 0.934 enrichment R for the first, 0.85 enrichment R for the second.

First: B5
Second: B6
The binding signal of the first is higher: 13.3 enrichment R for the first, 9.17 enrichment R for the second.

For B7, the binding signal was 2.25 enrichment R.
